Laboratory results taken from the supplement of paper PMC11732987, “Enantioselective OTUD7B fragment discovery through chemoproteomics screening and high-throughput optimisation” (Communications Chemistry, 2025).

Tests used:
Test in all cases: log2 ratio of Biotin-Ahx-Ub-VS probe labelling (fragment/DMSO); higher = less target engagement (more negative = stronger competition), active = hit call of the paper (q ≤ 0.05, log2 ratio ≤ -1)
Details in all cases: compound concentration: 200 uM; treatment time: 3 h
USP16 = USP16 (UniProt Q9Y5T5)
Chain of USP16 (Q9Y5T5 whole entry, looked up, the tested form may be a part): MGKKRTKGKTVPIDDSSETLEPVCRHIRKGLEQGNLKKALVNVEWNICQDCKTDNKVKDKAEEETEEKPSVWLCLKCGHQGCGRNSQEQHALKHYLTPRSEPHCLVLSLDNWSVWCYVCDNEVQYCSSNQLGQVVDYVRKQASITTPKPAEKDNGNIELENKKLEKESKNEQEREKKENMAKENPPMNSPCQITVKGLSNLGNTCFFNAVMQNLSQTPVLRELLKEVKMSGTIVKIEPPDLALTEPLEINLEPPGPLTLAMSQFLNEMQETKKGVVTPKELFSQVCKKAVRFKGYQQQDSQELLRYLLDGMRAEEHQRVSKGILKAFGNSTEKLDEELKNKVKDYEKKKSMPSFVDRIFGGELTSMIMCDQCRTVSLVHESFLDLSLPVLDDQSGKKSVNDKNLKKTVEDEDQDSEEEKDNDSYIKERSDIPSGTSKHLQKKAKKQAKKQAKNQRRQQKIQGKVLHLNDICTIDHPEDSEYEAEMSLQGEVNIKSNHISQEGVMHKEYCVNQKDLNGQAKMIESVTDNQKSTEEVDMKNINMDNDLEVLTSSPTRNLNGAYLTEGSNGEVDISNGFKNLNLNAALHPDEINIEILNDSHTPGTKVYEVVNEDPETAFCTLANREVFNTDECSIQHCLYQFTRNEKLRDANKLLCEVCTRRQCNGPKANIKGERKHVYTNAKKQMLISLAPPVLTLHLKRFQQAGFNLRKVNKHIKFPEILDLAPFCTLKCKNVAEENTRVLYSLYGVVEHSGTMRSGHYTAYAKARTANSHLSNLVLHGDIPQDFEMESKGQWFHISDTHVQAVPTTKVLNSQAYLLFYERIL
How it was run: (§1)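 Global-median-normalised Spectronaut label-free quantities were compared by unpaired t-test, and values are average log2 ratios of fragment over vehicle. Only proteins with ≥2 unique peptides were used. HEK293T lysate (495 µg per sample) was treated in triplicate with fragment at 200 µM or vehicle for 3 h and then with Biotin-Ahx-Ub-VS at 0.5 µM final for 1 h. Labelled DUBs were then NeutrAvidin-enriched, digested with LysC and trypsin, and run by diaPASEF LC-MS/MS.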

USP19 = target: T1, USP19 (UniProt O94966)
T1 sequence (whole entry): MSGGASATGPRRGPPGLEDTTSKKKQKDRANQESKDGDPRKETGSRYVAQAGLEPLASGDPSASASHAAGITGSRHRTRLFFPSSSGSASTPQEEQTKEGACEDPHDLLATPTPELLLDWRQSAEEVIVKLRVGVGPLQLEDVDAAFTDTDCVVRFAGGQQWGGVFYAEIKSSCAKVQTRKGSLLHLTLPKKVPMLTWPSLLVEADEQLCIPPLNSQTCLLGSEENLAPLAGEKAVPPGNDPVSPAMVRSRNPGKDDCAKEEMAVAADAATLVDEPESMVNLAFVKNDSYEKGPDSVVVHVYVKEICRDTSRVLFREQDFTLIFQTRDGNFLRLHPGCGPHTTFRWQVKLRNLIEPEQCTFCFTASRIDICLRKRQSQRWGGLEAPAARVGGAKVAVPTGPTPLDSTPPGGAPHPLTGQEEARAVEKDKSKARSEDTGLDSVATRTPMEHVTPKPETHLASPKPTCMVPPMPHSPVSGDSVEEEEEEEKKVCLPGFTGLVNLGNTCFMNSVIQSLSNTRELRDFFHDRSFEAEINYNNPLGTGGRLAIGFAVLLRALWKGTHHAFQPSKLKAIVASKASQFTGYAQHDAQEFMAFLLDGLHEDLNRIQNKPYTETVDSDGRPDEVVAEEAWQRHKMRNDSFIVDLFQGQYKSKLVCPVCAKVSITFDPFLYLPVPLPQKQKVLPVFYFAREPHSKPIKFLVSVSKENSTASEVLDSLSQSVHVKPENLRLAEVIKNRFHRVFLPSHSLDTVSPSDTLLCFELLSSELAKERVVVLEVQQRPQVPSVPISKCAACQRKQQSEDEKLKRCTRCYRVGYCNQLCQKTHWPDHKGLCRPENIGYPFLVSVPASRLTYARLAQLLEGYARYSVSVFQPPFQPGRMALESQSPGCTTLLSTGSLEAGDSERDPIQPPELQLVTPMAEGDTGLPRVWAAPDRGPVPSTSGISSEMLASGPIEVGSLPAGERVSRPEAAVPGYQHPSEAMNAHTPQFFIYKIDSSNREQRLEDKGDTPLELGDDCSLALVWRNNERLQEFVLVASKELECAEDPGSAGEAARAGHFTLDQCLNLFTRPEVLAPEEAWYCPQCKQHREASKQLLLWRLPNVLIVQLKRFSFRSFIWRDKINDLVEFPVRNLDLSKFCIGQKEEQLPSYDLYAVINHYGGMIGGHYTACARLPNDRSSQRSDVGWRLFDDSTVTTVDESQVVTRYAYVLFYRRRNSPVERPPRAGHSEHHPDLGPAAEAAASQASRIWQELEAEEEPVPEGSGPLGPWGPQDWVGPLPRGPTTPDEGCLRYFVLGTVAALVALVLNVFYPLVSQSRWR
How it was run: as §1

USP24 = USP24 (UniProt Q9UPU5)
Chain of USP24 (Q9UPU5 whole entry): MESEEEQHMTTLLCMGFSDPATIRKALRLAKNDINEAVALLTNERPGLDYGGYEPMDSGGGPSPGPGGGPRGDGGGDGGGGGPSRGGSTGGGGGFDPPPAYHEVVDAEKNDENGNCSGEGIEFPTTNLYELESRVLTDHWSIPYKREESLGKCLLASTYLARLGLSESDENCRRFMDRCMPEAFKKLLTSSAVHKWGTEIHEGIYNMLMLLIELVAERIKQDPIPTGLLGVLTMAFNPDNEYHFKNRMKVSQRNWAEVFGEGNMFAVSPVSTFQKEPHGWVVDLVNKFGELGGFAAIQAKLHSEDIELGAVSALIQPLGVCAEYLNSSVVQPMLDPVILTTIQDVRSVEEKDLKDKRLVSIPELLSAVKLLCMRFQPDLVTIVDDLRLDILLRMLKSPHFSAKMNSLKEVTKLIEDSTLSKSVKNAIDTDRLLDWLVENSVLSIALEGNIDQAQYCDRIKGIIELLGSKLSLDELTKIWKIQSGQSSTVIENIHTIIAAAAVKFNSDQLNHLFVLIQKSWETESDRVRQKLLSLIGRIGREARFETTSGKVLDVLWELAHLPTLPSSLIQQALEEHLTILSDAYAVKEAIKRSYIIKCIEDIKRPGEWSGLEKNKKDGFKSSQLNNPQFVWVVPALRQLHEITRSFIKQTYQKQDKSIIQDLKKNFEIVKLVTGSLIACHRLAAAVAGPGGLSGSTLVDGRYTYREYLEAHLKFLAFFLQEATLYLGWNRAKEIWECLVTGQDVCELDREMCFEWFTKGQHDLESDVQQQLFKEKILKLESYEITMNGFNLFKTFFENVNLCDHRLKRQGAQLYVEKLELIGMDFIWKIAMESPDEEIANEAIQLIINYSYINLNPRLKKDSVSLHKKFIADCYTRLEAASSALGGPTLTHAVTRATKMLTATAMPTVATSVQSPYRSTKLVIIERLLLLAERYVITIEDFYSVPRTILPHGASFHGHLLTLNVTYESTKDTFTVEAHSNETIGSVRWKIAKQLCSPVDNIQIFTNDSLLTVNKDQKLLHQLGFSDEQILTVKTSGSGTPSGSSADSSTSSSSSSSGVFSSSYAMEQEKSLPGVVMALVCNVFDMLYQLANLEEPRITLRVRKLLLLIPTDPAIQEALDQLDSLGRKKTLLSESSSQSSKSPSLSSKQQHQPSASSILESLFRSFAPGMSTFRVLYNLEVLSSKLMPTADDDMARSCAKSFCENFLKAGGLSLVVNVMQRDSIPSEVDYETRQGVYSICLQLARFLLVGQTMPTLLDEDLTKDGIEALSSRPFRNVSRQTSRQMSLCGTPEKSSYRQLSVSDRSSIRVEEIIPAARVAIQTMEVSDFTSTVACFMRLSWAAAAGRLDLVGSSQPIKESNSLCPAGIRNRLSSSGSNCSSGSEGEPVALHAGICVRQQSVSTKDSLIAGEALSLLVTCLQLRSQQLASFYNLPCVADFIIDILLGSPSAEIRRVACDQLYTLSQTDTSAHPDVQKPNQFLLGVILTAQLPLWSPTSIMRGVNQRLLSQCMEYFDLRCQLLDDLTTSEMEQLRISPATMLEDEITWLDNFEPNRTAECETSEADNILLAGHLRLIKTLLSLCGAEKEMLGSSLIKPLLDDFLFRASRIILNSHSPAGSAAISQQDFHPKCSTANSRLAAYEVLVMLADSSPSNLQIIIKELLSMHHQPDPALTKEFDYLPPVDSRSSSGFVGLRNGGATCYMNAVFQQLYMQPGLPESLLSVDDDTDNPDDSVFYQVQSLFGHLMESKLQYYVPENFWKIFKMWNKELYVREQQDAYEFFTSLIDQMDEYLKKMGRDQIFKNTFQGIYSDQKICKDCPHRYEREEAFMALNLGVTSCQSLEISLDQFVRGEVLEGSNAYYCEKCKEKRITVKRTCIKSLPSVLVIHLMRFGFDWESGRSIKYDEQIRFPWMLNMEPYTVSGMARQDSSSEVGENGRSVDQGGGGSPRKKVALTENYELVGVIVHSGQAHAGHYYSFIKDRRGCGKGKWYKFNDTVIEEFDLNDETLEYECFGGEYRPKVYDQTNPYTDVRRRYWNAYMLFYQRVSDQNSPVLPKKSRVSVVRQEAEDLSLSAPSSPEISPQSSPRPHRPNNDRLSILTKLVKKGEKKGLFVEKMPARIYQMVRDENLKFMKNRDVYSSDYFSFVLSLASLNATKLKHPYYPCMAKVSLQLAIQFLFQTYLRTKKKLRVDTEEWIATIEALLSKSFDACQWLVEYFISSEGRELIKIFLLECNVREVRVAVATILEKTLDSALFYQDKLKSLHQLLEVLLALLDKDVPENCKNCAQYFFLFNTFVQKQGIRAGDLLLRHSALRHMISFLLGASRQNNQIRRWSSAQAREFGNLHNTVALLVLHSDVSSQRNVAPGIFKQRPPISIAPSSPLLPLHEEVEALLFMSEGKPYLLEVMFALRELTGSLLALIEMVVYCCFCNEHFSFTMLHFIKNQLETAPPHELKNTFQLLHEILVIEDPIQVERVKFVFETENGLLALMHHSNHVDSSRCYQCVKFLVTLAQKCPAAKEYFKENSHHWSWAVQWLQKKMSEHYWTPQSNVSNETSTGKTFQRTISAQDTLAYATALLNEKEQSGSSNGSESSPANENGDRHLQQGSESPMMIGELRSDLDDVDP
How it was run: as §1

USP25 = target: T2, USP25 (UniProt Q9UHP3)
T2 sequence (whole entry): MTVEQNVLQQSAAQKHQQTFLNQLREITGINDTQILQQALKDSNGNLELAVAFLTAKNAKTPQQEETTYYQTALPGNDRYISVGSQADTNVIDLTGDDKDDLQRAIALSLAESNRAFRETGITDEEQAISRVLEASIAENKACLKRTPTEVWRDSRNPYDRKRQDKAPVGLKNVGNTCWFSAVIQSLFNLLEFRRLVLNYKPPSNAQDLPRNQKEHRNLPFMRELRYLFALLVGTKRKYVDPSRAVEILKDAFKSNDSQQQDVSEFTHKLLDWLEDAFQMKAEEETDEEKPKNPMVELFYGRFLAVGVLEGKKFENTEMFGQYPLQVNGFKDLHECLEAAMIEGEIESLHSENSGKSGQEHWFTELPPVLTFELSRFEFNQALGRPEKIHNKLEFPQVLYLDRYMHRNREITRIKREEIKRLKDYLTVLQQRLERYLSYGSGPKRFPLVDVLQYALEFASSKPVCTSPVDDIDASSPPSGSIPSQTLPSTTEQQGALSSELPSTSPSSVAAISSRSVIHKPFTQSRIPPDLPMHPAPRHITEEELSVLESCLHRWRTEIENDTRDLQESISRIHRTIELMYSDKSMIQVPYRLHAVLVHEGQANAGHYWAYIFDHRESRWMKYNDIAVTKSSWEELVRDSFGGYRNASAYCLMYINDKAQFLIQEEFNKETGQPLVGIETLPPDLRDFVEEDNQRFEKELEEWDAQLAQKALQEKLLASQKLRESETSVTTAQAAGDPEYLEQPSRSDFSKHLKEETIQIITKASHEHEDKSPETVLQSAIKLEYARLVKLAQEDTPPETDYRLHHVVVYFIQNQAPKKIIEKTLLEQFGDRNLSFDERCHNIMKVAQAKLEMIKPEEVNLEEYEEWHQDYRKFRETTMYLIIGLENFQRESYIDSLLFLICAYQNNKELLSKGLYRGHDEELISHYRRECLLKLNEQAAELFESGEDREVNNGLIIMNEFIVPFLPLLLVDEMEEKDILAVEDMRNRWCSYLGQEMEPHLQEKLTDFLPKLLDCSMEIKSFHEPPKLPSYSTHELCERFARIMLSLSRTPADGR
How it was run: as §1

USP28 = target: T3, USP28 (UniProt Q96RU2)
T3 sequence (whole entry): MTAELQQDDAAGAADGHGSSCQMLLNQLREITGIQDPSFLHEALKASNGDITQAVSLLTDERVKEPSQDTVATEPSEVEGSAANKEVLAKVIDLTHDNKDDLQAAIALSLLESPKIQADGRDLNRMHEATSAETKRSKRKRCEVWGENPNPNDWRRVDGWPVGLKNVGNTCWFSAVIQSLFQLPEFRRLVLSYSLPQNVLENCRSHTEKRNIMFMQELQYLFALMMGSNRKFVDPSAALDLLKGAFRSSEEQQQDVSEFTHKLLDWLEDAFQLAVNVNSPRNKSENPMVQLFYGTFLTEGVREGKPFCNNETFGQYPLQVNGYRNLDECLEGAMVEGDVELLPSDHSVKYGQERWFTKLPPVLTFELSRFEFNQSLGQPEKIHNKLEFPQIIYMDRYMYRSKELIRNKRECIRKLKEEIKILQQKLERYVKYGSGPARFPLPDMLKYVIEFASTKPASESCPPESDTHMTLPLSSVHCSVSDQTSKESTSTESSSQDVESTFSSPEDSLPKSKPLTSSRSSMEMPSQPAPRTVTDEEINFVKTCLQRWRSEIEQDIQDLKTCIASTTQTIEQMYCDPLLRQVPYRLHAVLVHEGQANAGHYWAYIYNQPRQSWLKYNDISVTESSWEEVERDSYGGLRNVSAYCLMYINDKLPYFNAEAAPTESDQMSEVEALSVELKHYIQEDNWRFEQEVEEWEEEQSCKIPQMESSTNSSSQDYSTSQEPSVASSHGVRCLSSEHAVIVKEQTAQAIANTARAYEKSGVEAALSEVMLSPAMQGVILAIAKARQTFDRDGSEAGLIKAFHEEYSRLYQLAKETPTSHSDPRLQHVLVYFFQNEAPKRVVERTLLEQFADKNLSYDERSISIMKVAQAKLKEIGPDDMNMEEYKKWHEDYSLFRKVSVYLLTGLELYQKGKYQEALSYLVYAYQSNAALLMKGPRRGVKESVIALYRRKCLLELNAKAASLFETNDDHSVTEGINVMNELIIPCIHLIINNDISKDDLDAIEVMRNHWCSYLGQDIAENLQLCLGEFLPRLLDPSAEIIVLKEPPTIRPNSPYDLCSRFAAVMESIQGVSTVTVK
How it was run: as §1

Measured: log2 ratio of Biotin-Ahx-Ub-VS probe labelling

O=C(CCl)NC1(c2ccc3c(c2)OCCO3)CCCC1
inactive: USP16 -0.316 | USP19 -0.103 | USP24 -0.451 | USP25 -0.337 | USP28 -0.402
